FBA Mtb inh = inhibitors of M. tuberculosis fructose-bisphosphate aldolase; purified M. tuberculosis FBA, fluorescence read-out; inhibition, % at 1 µM; AID 588726; 360,000 tested, 2.3% active;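 note: 0% = vehicle and 100% = reference inhibitor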
Target sequence (P9WQA3 whole entry, looked up): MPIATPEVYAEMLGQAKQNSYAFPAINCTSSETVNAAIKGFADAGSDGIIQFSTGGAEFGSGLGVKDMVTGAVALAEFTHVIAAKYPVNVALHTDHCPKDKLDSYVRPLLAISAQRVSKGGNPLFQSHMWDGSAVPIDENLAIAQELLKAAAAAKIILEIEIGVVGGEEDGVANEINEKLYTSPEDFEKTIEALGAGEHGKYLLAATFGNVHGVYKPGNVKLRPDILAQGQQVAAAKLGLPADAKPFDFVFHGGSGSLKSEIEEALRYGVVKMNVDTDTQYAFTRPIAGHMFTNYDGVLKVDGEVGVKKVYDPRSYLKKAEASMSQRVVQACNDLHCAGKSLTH
RecA intein inh = Mtb RecA intein splicing inhibition | P9WHJ3 | AID 2221 | 290,000 tested, 0.75% active | cell-free RecA intein splicing, fluorescence | inhibition, % (concentration not given with the values); in the data active = inhibition above about 30%;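 note: 0% = vehicle wells and 100% = reference inhibitor control wells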
Mtb UGM inh = inhibitors of M. tuberculosis UDP-galactopyranose mutase; AID 504406; inhibition, % at 10 µM; 320,000 tested, 0.06% active; purified UGM, fluorescence polarization probe displacement; in the data active = inhibition above about 10%, passing the limit was not always enough
Rv3671c protease = Rv3671c (M. tuberculosis) protease inhibition | AID 2606 | 320,000 tested, 0.048% active | P9WHR9 | inhibition, % at 5.96 µM; in the data active = inhibition above about 38%;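 note: extracellular domain of Rv3671c used as enzyme; 0% = enzyme with DMSO and 100% = no enzyme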
GDH-TPI counter-1 = counter-screen for M. tuberculosis FBA inhibitors: GDH-TPI coupled enzymes; inhibition, % at 4.8 µM; AID 588335; 360,000 tested, 1.2% active; GDH-TPI coupled enzyme counterscreen, NADH absorbance; in the data active = inhibition above about 30%;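 note: 0% = DMSO wells and 100% = wells lacking the enzyme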
BH1578 lux ind = quorum light induction in luxS cqsA deficient V. cholerae; V. cholerae BH1578 lux reporter, luminescence, 6 h; activation, % at 18.7 µM; 350,000 tested, 0.16% active; in the data active = activation mostly above about 9.7%, no sharp cut-off
Mtb FBA inh conf = confirmation of M. tuberculosis fructose-bisphosphate aldolase inhibitors | inhibition, % at 1 µM | 5,600 tested, 78% active | shares compounds with FBA Mtb inh | purified M. tuberculosis FBA, fluorescence read-out;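 note: 0% = vehicle wells and 100% = reference inhibitor wells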
GDH-TPI counter-2 = counter-screen for M. tuberculosis FBA inhibitors: GDH-TPI coupled enzyme inhibition; inhibition, % at 1 µM; 5,600 tested, 81% active; shares compounds with FBA Mtb inh; GDH-TPI coupled enzyme counterscreen, fluorescence; in the data active = inhibition above about 10%
* hit, by the source's call. Shown are actives, neighbours in structure and some others; about 4.1% of the full set was active somewhere. Cut-off read from the data, not from the text of the source, unless noted: active = inhibition above about 27%; inactive = the rest.

Screening Cc1cc(N2CCOCC2)nc2ccc(NC(=O)CCC(=O)N3CCN(c4ccccc4)CC3)cc12 returned FBA Mtb inh 14.3, RecA intein inh -3.8, Mtb UGM inh 2.4, Rv3671c protease 12.3, GDH-TPI counter-1 0.7 and BH1578 lux ind -0.2.
Screening CC(=O)Nc1ccc2c(c1)nc1n2CCN(C(C)c2ccccc2)C1 (stereo unspecified) returned FBA Mtb inh 69.1*, RecA intein inh 3.4, Mtb UGM inh 1.5, Rv3671c protease -5.0, GDH-TPI counter-1 0.6, BH1578 lux ind inactive, Mtb FBA inh conf 82.6* and GDH-TPI counter-2 72.0*.
For CCN(CC)Cc1c(O)c(Cl)cc2c(C)c(C)c(=O)oc12 the results were RecA intein inh -182.3, Mtb UGM inh -2.7, Rv3671c protease -5.2, GDH-TPI counter-1 24.9 and BH1578 lux ind -0.4.
Screening Cc1ccc(C)c(NC(=O)CN(C)C(=O)c2ccccc2OCc2ccccc2Cl)c1 returned FBA Mtb inh -2.2, RecA intein inh 5.2, Mtb UGM inh 2.8, Rv3671c protease 4.8, GDH-TPI counter-1 -3.5 and BH1578 lux ind inactive.
`COc1ccc(NC(=O)CS(=O)(=O)c2cccc(Cl)c2)cc1` gave FBA Mtb inh 4.6, RecA intein inh 0.7, Mtb UGM inh 2.9, Rv3671c protease -18.3, GDH-TPI counter-1 -0.9 and BH1578 lux ind inactive.
For CCCN1C(=O)c2ccccc2NC1c1ccc(Cl)cc1 (stereo unspecified) the results were FBA Mtb inh 60.3*, RecA intein inh 2.1, Mtb UGM inh -1.1, Rv3671c protease -3.3, GDH-TPI counter-1 11.3, BH1578 lux ind inactive, Mtb FBA inh conf 131.6* and GDH-TPI counter-2 106.8*.
For COc1ccc(OC)c(/C=N\NC(=O)c2c(C)nc3cc(C)ccn23)c1 the results were FBA Mtb inh 60.4*, RecA intein inh -0.2, Mtb UGM inh -1.1, Rv3671c protease 1.9, GDH-TPI counter-1 16.9, BH1578 lux ind 1.7, Mtb FBA inh conf active and GDH-TPI counter-2 active.
`O=c1[nH]c2cc3c(cc2cc1CN(CCc1ccccc1)Cc1nnnn1CC1CCCO1)OCO3` (stereo unspecified) gave FBA Mtb inh 30.0*, Mtb UGM inh -1.0, Rv3671c protease 2.8, GDH-TPI counter-1 26.2, BH1578 lux ind -1.4, Mtb FBA inh conf 11.6 and GDH-TPI counter-2 16.6*.
For O=C(O)CN(c1ccccn1)S(=O)(=O)c1ccc(Cl)cc1 the results were FBA Mtb inh 35.1*, RecA intein inh 5.1, Mtb UGM inh -3.0, Rv3671c protease -1.3, GDH-TPI counter-1 11.2, BH1578 lux ind inactive, Mtb FBA inh conf 39.2* and GDH-TPI counter-2 36.1*.
`Cc1cc(NCCCO)n2nc(-c3cccs3)cc2n1` gave FBA Mtb inh 33.5*, RecA intein inh -0.8, Mtb UGM inh -1.1, Rv3671c protease -7.3, GDH-TPI counter-1 0.4, BH1578 lux ind -0.3, Mtb FBA inh conf 67.6* and GDH-TPI counter-2 55.9*.
Screening c1ccc(CCNc2ccnc3cc4ccccc4cc23)cc1 returned FBA Mtb inh 47.0*, RecA intein inh inactive, GDH-TPI counter-1 3.5, BH1578 lux ind -0.5, Mtb FBA inh conf -1.2 and GDH-TPI counter-2 -1.0.
`CC(C)NC(=O)Cn1nnc(-c2ccccc2)c1COc1ccc2ccccc2c1` gave FBA Mtb inh -2.5, GDH-TPI counter-1 1.8 and BH1578 lux ind inactive.
Screening Nc1nccc(/C=C/c2c(F)cccc2Cl)n1 returned FBA Mtb inh 12.9, RecA intein inh 2.3, Mtb UGM inh -1.1, Rv3671c protease -7.3, GDH-TPI counter-1 12.0 and BH1578 lux ind -0.3.
Screening COc1ccc(/C=N/NC(=S)Nc2c(C)n(C)n(-c3ccccc3)c2=O)cc1OC returned FBA Mtb inh -0.6, RecA intein inh -1.5, Mtb UGM inh 1.9, Rv3671c protease 2.4, GDH-TPI counter-1 27.6 and BH1578 lux ind 0.7.
